Hits are enriched below; roughly 0.9% of the tested compounds scored in any of these assays.
GoLoco inh red: inhibitors of human Gai1-RGS12 GoLoco interaction (red fluorophore). P63096. Gai1:RGS12 GoLoco peptide FP, rhodamine, 10 min. Potency, µM (highest dose often 61.6 µM), without a hit: at the highest dose activity, negative = inhibition, hits mostly inhibitors. 230,000 tested, 0.44% active; active = well fitted inhibition curve with a large enough effect, not every such curve was filed as active; inactive = no such curve, though single readings can be large or run the other way; note: nearly all actives have a fitted effect of over 30% in size
Target sequence (P63096 whole entry, looked up): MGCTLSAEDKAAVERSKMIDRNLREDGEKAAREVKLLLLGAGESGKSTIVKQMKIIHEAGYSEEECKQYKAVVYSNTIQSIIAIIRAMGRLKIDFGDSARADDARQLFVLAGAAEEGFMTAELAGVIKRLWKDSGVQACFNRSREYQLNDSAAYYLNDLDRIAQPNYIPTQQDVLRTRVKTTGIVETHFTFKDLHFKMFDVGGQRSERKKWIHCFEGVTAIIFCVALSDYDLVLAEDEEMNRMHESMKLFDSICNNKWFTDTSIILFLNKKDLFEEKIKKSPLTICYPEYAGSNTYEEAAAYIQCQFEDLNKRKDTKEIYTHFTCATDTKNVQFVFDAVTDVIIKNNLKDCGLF
BLM helicase inh: Bloom syndrome helicase (human) inhibition; P54132; recombinant BLM DNA unwinding, fluorescence dequenching; Potency, µM (top dose mostly 56.1 µM), for the others: top-dose activity change, negative = inhibition, most hits filed as inhibitors; 350,000 tested, 0.2% active; AID 2528;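 note: plate controls were vehicle for no effect and no enzyme for full effect; nearly all actives have a fitted effect of over 35% in size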
APE1 inh-1: inhibitors of human APE1 endonuclease; recombinant APE1, TAMRA/BHQ-2 abasic DNA cleavage fluorescence; Potency, µM (series often up to 65.8 µM), for the others: top-dose activity change, negative = inhibition, most hits filed as inhibitors; 350,000 tested, 0.35% active; P27695;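 note: plate controls were vehicle for no effect and reference inhibitor for full effect; nearly all actives have a fitted effect of over 55% in size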
Target sequence (P27695 whole entry, looked up): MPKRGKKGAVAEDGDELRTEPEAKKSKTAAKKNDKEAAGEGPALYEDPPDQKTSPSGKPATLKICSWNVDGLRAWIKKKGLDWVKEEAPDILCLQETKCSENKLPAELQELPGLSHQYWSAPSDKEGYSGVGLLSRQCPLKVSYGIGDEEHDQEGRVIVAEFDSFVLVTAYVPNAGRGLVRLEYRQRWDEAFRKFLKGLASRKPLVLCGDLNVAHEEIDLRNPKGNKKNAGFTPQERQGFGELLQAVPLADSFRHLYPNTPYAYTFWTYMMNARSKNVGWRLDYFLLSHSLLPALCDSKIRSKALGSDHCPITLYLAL
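Quantitative HTS: incision of a TAMRA/BHQ-2 double-stranded substrate bearing a tetrahydrofuran abasic site by 0.75 nM APE1 raises fluorescence. Substrate 50 nM final, added after 15 min compound preincubation at room temperature; progress as third-minus-first kinetic read difference.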
RECQ1 helicase: blocks DNA unwinding by human RECQ1. P46063. RECQ1 DNA unwinding, red fluorescence kinetic read. Potency, µM (titrated, usually from 57.3 µM), for inactives: top-dose activity, negative = inhibition, usual class: inhibitors. 240,000 tested, 0.54% active. AID 2549;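 note: plate controls were vehicle for no effect and no enzyme for full effect; nearly all actives have a fitted effect of over 30% in size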
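RECQ1T1 50 nM; forked duplex (20 bp + 30-nt ss tails) 200 nM, ATP 2 mM final; pH 8.0, 2 mM MgCl2, 2.5 ug/ml poly(dI-dC); 15 min compound preincubation; discontinuous kinetic read over 2 h at RT.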
TexasRed fluor: alters Texas Red total fluorescence, flagging assay interference. 280,000 tested, 0.29% active. Potency, µM (series often up to 106 µM), for the others: at the highest dose fluorescence change, negative = quenching. TRb/SRC2 Texas Red total fluorescence interference; active = well fitted curve in either direction with a large enough effect; inconclusive = small, poorly fitted or top-dose-only effect
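Human TRβ ligand-binding domain (0.6 uM) and Texas Red SRC2 peptide (20 nM) in Tris buffer with 1 uM T3 and 5% DMSO were incubated with pinned compound for 5 hr at ambient temperature. Total fluorescence was computed as S + 2P (555/632 nm).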
TRb-SRC2 inh: TRbeta-SRC2 interaction inhibition. P10828. TRbeta-SRC2 peptide binding, fluorescence polarization; receptor liganded with 1 µM T3. Potency, µM (doses to about 106 µM), for inactives: at the top dose activity change, negative = inhibition, most hits filed as inhibitors. 280,000 tested, 0.065% active;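 note: plate controls were bound peptide for no effect and peptide without receptor for full effect; nearly all actives have a fitted effect of over 50% in size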
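Decrease in fluorescence polarization of 20 nM Texas Red SRC2 coactivator peptide flagged inhibition of its binding to 0.6 uM TRb LBD; 1 uM T3 included, incubation 5 hr, ex 555/em 632 nm.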
APE1 dye cs: DNA dye displacement counter-screen activity. shares compounds with APE1 inh-1. DNA fluorescent dye displacement counterscreen, fluorescence. Potency, µM (titrated, usually from 28.5 µM), for inactives: at the highest dose activity change, negative = inhibition, most hits filed as inhibitors. 480 tested, 7% active;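 note: loss of thiazole orange fluorescence as the dye is displaced from duplex DNA; 0% = ThO with dsDNA and no compound and -100% = ThO without dsDNA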
EndoIV counter: Endo IV (E. coli) inhibition counter-screen | shares compounds with APE1 inh-1 | E. coli Endo IV, fluorogenic AP-site DNA cleavage | Potency, µM (series often up to 27.1 µM), for inactives: top-dose activity change, negative = inhibition, actives largely listed as inhibitors | 560 tested, 4% active | AID 2565;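 note: plate controls were uninhibited enzyme wells for no effect and no enzyme buffer wells for full effect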
APE1 inh-2: APE1 (human) endonuclease inhibition, confirmation. shares compounds with APE1 inh-1. purified APE1, fluorogenic abasic-site DNA cleavage. Potency, µM (top dose mostly 57.1 µM), without a hit: at the top dose activity change, negative = inhibition, hits mostly inhibitors. 750 tested, 44% active; note: nearly all actives have a fitted effect of over 30% in size
APE1 FP: APE1 (human) DNA binding inhibition, fluorescence polarization | shares compounds with APE1 inh-1 | APE1 binding to TAMRA-labelled double-stranded DNA, fluorescence polarization displacement | Potency, µM (doses to about 28.5 µM), inactives show at the highest dose activity, negative = inhibition, most hits filed as inhibitors | 480 tested, 7% active | AID 2573
* = called active by the depositor; i = inactive; ? = inconclusive; nt = no result shown; [ ] = another dose, or the depositor's remark. Unless noted, calls come from the whole dose curve; as a rule, active = well fitted curve in the direction sought with a large enough effect; inconclusive = small, poorly fitted or top-dose-only effect, or another doubt; inactive = no such curve, though single readings can be large; an effect the other way counts as inactive or inconclusive. Unless noted, % is set by controls: 0 for no effect and ±100 for the full control effect; potency is the fitted concentration of half-maximal effect.

SMILES | GoLoco inh red | BLM helicase inh | APE1 inh-1 | RECQ1 helicase | TexasRed fluor | TRb-SRC2 inh | EndoIV counter | APE1 inh-2 | others
N#CC(C#N)=Cc1cccn1-c1ccc(C(=O)O)cc1 | 12.8% | -5.4% | 12.6µM* | 25.1µM* | -3.6% | -4.9% | 7.5% | 35.5µM* | APE1 dye cs=4.9%;APE1 FP=-16.9%
COc1ccc(/C=N/NC(=O)c2cccc(NC(=O)c3ccc(F)cc3)c2)c(C(=O)O)c1OC | 26.6% | -12.0% | 14.9% | i | -4.9% | -3.5% | nt | -9.4%
COc1ccc(N2Cc3cccc(C(=O)N4CCOCC4)c3C2=O)cc1 | 7.1% | -1.0% | -5.0% | -8.9% | -0.5% | -1.0% | nt | nt
CCn1c(=S)[nH]c2scc(-c3cccs3)c2c1=O | -8.4% | -2.4% | -9.0% | i | -1.7% | 0.3% | nt | nt
O=C(O)c1ccc(-n2cccc2/C=C2/NC(=O)N(c3cccc(Cl)c3)C2=O)cc1 | 9.6% | -15.0% | 2.82µM* | 22.4µM* | -9.2% | -4.2% | 14.9% | 12.6µM* | APE1 dye cs=?;APE1 FP=11.2µM*
CCc1ccc(CNC(=O)c2cc3c(s2)-c2ccccc2OC3)cc1 | nt | -15.0% | nt | nt | ? | 1.1% | nt | nt
Cc1nn(-c2ccccc2)c(C)c1S(=O)(=O)O | 15.2% | -5.9% | -1.5% | 6.7% | -6.6% | -3.4% | nt | ?
COCCn1c(=O)c(-c2ccc(Cl)cc2)nc2cnc(Nc3ccccc3)nc21 | -8.3% | 0.3% | 1.5% | 0.9% | nt | nt | nt | nt
N=C1C(c2nc3ccccc3s2)=C(O)CN1NC(=O)c1c[nH]c2ccccc12 | 41.1% | -15.6% | ? | i | -20.3% | 27.8% | 1.4% | ? | APE1 dye cs=37.5%;APE1 FP=22.3%
CCN(c1ccccc1)S(=O)(=O)c1ccc(NC(=O)c2cc(=O)c3cc(C)ccc3o2)cc1 | nt | 0.3% | nt | nt | 4.0% | -4.1% | nt | nt
O=C(Nc1ccc2nc(-c3ccco3)c(-c3ccco3)nc2c1)N1CCCCCC1 | 28.3% | 5.62µM* | 3.55µM* | 5.62µM* | 22.4µM*[quencher] | 10.9% | ? | 3.98µM* | APE1 dye cs=?;APE1 FP=12.6µM*
O=c1cc(-c2ccc(O)cc2)oc2c(C3OCC(O)C(O)C3O)c(O)c(C3OC(CO)C(O)C(O)C3O)c(O)c12 (stereo unspecified) | -1.5% | -12.2% | 20µM* | -15.4% | -2.0% | 5.0% | -3.9% | 4.47µM* | APE1 dye cs=-7.5%;APE1 FP=0.6%
NC(=O)c1cc[n+](CC2=C(C(=O)O)N3C(=O)[C@@H](NC(=O)[C@@H](c4ccccc4)S(=O)(=O)[O-])[C@H]3SC2)cc1 | -16.1% | nt | ? | -4.2% | 0.1% | 3.5% | 3.0%[57.1 µM] | -75.8%
Cn1cc(C2=C(c3ccc(Cl)cc3Cl)C(=O)NC2=O)c2ccccc21 | 57.1% | -4.1% | ? | ? | -2.5% | 7.0% | -9.3%[57.1 µM] | 25.1µM*
COC(=O)c1ccc(NC(=O)C2CCN(c3ncnc4c3nc3n4CCCCC3)CC2)cc1 | nt | -4.2% | nt | nt | -4.8% | -1.0% | nt | nt
Nc1cccc2nc3ccccc3cc12 | 4.9% | 208.4% | ? | 14.4% | -2.3% | 2.3% | nt | nt
O=[N+]([O-])c1ccc(S(=O)(=O)Cc2ccccc2)c2nonc12 | -15.2%[14.2 µM] | nt | nt | nt | nt | nt | nt | nt
N#Cc1nc(/C=C/c2ccc(F)cc2)oc1N1CCCCC1 | nt | -13.3% | nt | nt | -1.6% | -7.9% | nt | nt
CCOC(=O)C(CCc1ccccc1)NC(C)C(=O)N1CCCC1C(=O)O (stereo unspecified) | 5.4% | 6.0% | 2.24µM* | 5.1% | -1.0% | -2.6% | 15.0%[57.1 µM] | -3.6% | APE1 dye cs=-9.4%[57.1 µM];APE1 FP=5.5%[57.1 µM]
O=c1c(-c2ccccc2)nc2cnc(N3CCOCC3)nc2n1C1CC1 | -11.8% | 1.0% | 14.4% | i | nt | nt | nt | nt
C=CCn1c(NC(=O)c2ccccc2)nc2ccccc21 | nt | -1.7% | -5.9% | nt | nt | nt | nt | nt
COc1cccc(CNC(=O)COc2cc(=O)n(C)c3ccccc23)c1 | nt | -1.3% | nt | nt | -20.0% | -7.9% | nt | nt
COc1cccc([C@@H]2Oc3ccc(Br)cc3C(=O)[C@H]2OC(=O)NS(=O)(=O)c2ccc(C)cc2)c1 | -3.1% | 0.4% | -5.1% | -3.1% | -1.6% | 3.9% | nt | nt
CC(C)O.CC(C)O.CC(C)O.CC(C)O.[Ti] | nt | nt | nt | nt | -2.4%[201 µM] | -2.4%[201 µM] | nt | nt
COc1ccc(C2=Nn3c(nnc3-c3ccccc3Cl)SC2)cc1OC | nt | nt | -9.5% | nt | nt | nt | nt | nt
SMILES | GoLoco inh red | BLM helicase inh | APE1 inh-1 | RECQ1 helicase | TexasRed fluor | TRb-SRC2 inh | EndoIV counter | APE1 inh-2 | others
Cc1ccc(Cc2nc3ccccc3nc2SCC(=O)NCc2ccccc2Cl)cc1 | nt | -1.2% | nt | nt | -0.1% | 3.2% | nt | nt
CN(C)S(=O)(=O)c1cccc(NC(=S)Nc2cc(Cl)cc(Cl)c2)c1 | 3.0% | -4.3% | 17.4% | -4.9% | -4.0% | -5.2% | nt | nt
COc1cc(OC)c(NC(=O)c2cn(C)c(=O)c3cc(OC)c(OC)cc23)cc1Cl | nt | -13.6% | nt | nt | 0.1% | -5.8% | nt | nt
Cc1nc2ccc(S(=O)(=O)N(CC(=O)Nc3ccc(Cl)cc3)Cc3ccccc3)cc2s1 | nt | -5.5% | nt | nt | -0.7% | 0.9% | nt | nt
COC(=O)c1ccc(Cl)cc1NC(=O)N1CC(C)Oc2ccccc21 (stereo unspecified) | nt | 0.2% | nt | nt | 0.3% | -10.1% | nt | nt
Cc1cccc(NC(=O)CN2C(=O)S/C(=C\c3ccc(-c4cccc(C(=O)O)c4C)o3)C2=O)c1 | 12.2% | ? | ? | -15.1% | -8.3% | 6.7% | nt | 25.1µM*
O=C(Cc1ccccc1)Nc1ccccc1C(=O)O | -10.8% | -2.2% | 26.5% | 5.6% | 1.1% | -16.5% | nt | nt
O=c1ccc2c(OCCCCc3ccccc3)c3ccoc3cc2o1 | 17.3% | nt | -4.0% | -2.0% | -2.8% | -3.0% | -12.1%[57.1 µM] | -30.4%

Assay outcomes as filed in PubChem.
